{"source": "ChEMBL document CHEMBL3988442", "about": "“University of Dundee, Small-Polar-MMV Screening Library” (2021)", "note": "In all, about 48,000 compounds went through this assay and about 13,000 (27%) showed an effect of 50% or more. Some of the results follow.", "data": [{"tested_on": "Wolbachia pipientis", "assay": "Anti-Wolbachia Cell-Based Screen", "format": "functional", "design": "scale not given: in the data most compounds retested in dose-response had high values", "conditions": "5 µM", "units": {"Percent Effect": "%"}, "values": [{"compound": "CN(CCc1ccccn1)C(=O)Nc1cccnc1N1CCCC1", "Percent Effect": -10.3}, {"compound": "CCCS(=O)(=O)N1Cc2c(ncn2Cc2ccccc2)C[C@H]1C(=O)OC", "Percent Effect": -4.606}, {"compound": "Cc1cc(F)cc(S(=O)(=O)Nc2noc(C)n2)c1", "Percent Effect": -6.165}, {"compound": "Cc1csc(N(C)C(=O)C2CC(=O)N(c3ccccc3F)C2)n1", "note": "(stereo unspecified)", "Percent Effect": 1.281}, {"compound": "CCc1nc2ccccc2c(=O)n1CC1(O)CCNCC1.Cl", "Percent Effect": 113.9}, {"compound": "Cc1ccccc1CN(CCO)Cc1ncc[nH]1", "Percent Effect": -0.936}, {"compound": "Cc1csc(Nc2cc(C3CN(C(C)C)C3)nc(C)n2)n1", "Percent Effect": 95.99}, {"compound": "Cc1cccc(NC(=O)[C@@H]2CCCN2CC(=O)N2CCCCCC2)n1", "Percent Effect": 2.208}, {"compound": "O=S(=O)(CCNC1CCc2ncnn2C1)c1ccc(Cl)cc1", "note": "(stereo unspecified)", "Percent Effect": 86.02}, {"compound": "CCc1n[nH]c(C2CN(C(=O)c3ccc4c(c3)CCCC4)CCO2)n1", "note": "(stereo unspecified)", "Percent Effect": 128.9}, {"compound": "O=C(O)C(F)(F)F.O=S(=O)(C1CC1)N1Cc2[nH]nc(COCC3CC3)c2C1", "Percent Effect": -8.849}, {"compound": "COc1ccc(CN2CCN(CC3CC3)[C@@H]3CS(=O)(=O)C[C@@H]32)cc1O", "Percent Effect": 13.23}, {"compound": "COc1cc(C2(C(=O)NC3CCC4(CC3)OCCO4)CC2)ccc1C", "Percent Effect": 0.5256}, {"compound": "COCCOc1ccccc1CNCC1COC2(CCCC2)O1", "note": "(stereo unspecified)", "Percent Effect": 0.05602}, {"compound": "CCSCc1ccc(C(=O)N2CCCN(CC)CC2)cc1", "Percent Effect": 93.96}, {"compound": "CSc1ccc(CNCCS(=O)(=O)N2CCOCC2)cc1", "Percent Effect": -30.29}, {"compound": "Cc1cc(-c2cnn(CCNC(=O)C3CC3)c2C2CC2)on1", "Percent Effect": 8.757}, {"compound": "CS(=O)(=O)N1CC2(CCN(C3CCCCC3)CC2)Cc2ccccc21", "Percent Effect": 114.5}, {"compound": "O=c1n(CC2CCCO2)nc(CC2CCNCC2)n1-c1ccccc1", "note": "(stereo unspecified)", "Percent Effect": -2.06}, {"compound": "O=C(NC1CC1)[C@@H]1CCO[C@@H]2CCN(CCc3ccccc3)C[C@@H]21.O=C(O)C(F)(F)F", "Percent Effect": 121.8}, {"compound": "COc1cc(C)c(CN2CCC3(CC2)C(C(=O)O)CC(=O)N3C)cc1C", "note": "(stereo unspecified)", "Percent Effect": 7.232}, {"compound": "Cn1nc(CNC(=O)c2cccc(C(F)(F)F)c2)c2c1CCOC2", "Percent Effect": 111.4}, {"compound": "CC(C)S(=O)(=O)NC(=O)CC(c1ccccc1)C(F)(F)F", "note": "(stereo unspecified)", "Percent Effect": 0.6807}, {"compound": "Cc1nc(O)cc(CCNC(=O)C2CC(=O)N(CC(C)C)C2)n1", "note": "(stereo unspecified)", "Percent Effect": -0.9354}, {"compound": "O=C(c1ccc(NC2CC2)nc1)N1CCCC(n2cccn2)C1", "note": "(stereo unspecified)", "Percent Effect": -7.453}, {"compound": "COCC1CN(C(=O)CC2=CCCCC2)Cc2nnn(CC3CC3)c21", "note": "(stereo unspecified)", "Percent Effect": 25.21}, {"compound": "CC(C)CNC(=O)CCN1C(=O)CCc2cc(F)ccc21", "Percent Effect": -21.96}, {"compound": "NC1(C(=O)NCCC2CN(Cc3ccco3)CCO2)CCCC1", "note": "(stereo unspecified)", "Percent Effect": 117.7}, {"compound": "CC(C)c1nnc(CN2CCN(C(C)c3nc(C4CC4)no3)CC2)o1", "note": "(stereo unspecified)", "Percent Effect": 138.5}, {"compound": "CCOC(C)c1noc(CN(C)C(=O)c2cc3ccccn3c2)n1", "note": "(stereo unspecified)", "Percent Effect": 5.368}, {"compound": "CC(=O)N1CC=C(n2c(=O)[nH]c3ccccc32)CC1", "Percent Effect": 120.7}, {"compound": "Cc1nnc(NC(=O)N2CCN(Cc3ccc(F)cc3)C(=O)C2)s1", "Percent Effect": -5.387}, {"compound": "CN(C)CCCN(CCC#N)C(=O)Nc1ccc2[nH]ccc2c1", "Percent Effect": -1.012}, {"compound": "CCn1ccc(NC(=O)CN2C(=O)CC(C)(C)c3ccccc32)n1", "Percent Effect": 127.7}, {"compound": "COCCN1CCC(C(=O)N(C)Cc2c[nH]c3ccc(C)cc23)C1", "note": "(stereo unspecified)", "Percent Effect": -13.06}, {"compound": "Cc1cc(C)n(-c2ccc(C(C)NS(N)(=O)=O)cc2)n1", "note": "(stereo unspecified)", "Percent Effect": -26.74}, {"compound": "COCCOc1ncccc1-c1noc([C@@H]2CCCN2C2CCC2)n1", "Percent Effect": -10.03}, {"compound": "CSc1ccccc1C(=O)N(C)C1CCCN(CCc2ccccc2)C1", "note": "(stereo unspecified)", "Percent Effect": -4.554}, {"compound": "Cc1ccc(C(=O)Nc2cc(C(N)=O)ccc2CN(C)C)cc1Cl", "Percent Effect": -14.19}, {"compound": "O=C(CCc1ccccn1)N1CCc2cc(Cl)cc(Cl)c2C1", "Percent Effect": -9.614}, {"compound": "Cc1ccc([C@]2(O)CC[C@H]3CN(Cc4cccc(Cl)c4Cl)C[C@H]32)nc1.O=C(O)CC(O)(CC(=O)O)C(=O)O", "Percent Effect": -1.737}, {"compound": "Cn1cc(N2CC3(CCN(Cc4cccs4)CC3)OCC2=O)cn1.O=C(O)C(F)(F)F", "Percent Effect": 13.04}, {"compound": "COc1ccc(Oc2cccc(C#N)n2)cc1CN1CCCC1", "Percent Effect": -5.576}, {"compound": "CC(=O)Nc1nc(C(=O)NC(C)c2ccc(F)cc2)cs1", "note": "(stereo unspecified)", "Percent Effect": 33.73}, {"compound": "CCc1nc(C)sc1CN1CC[C@@](O)(C2CCOCC2)[C@H](C)C1", "Percent Effect": 107.2}, {"compound": "Cc1nnc2n1CCN(CCC(=O)Nc1sccc1C#N)C2", "Percent Effect": 5.791}, {"compound": "CCS(=O)(=O)N1CCCC2(CCCC(=O)N2C)C1", "note": "(stereo unspecified)", "Percent Effect": -13.94}, {"compound": "CNC(=O)[C@@]12CCO[C@@H]1CCN(S(=O)(=O)c1cccc(F)c1)C2", "Percent Effect": -9.413}, {"compound": "Cc1nc(C)n(CC2CCCCN2CCCS(C)(=O)=O)n1", "note": "(stereo unspecified)", "Percent Effect": 12.99}, {"compound": "CCc1n[nH]c(C2CN(C(=O)c3cc(C4CC4)on3)CCO2)n1", "note": "(stereo unspecified)", "Percent Effect": 117.8}, {"compound": "COC(=O)CC(NC(=O)CCCn1cccn1)c1ccc(Cl)cc1", "note": "(stereo unspecified)", "Percent Effect": -43.24}, {"compound": "COc1ccnc(NCc2ccccc2Cn2cccn2)n1", "Percent Effect": 13.47}, {"compound": "COc1cc2c(cc1C1CC(=O)NCc3nc(N(C)C)sc31)CCC2", "note": "(stereo unspecified)", "Percent Effect": -15.52}, {"compound": "Cc1nc(C2CCN(C[C@H](C)CO)CC2)cc(N2CCOCC2)n1", "Percent Effect": 2.667}, {"compound": "CCn1cc(NC(=O)NCC(O)c2ccccc2)cn1", "note": "(stereo unspecified)", "Percent Effect": -11.2}, {"compound": "CN(Cc1csc(-c2cccs2)n1)C(=O)CCn1ccc(=O)[nH]c1=O", "Percent Effect": -14.37}, {"compound": "O=C(C1CCC2(CCN(Cc3cccnc3)CC2)CO1)N1CCCC1.O=C(O)C(F)(F)F.O=C(O)C(F)(F)F", "note": "(stereo unspecified)", "Percent Effect": 90.21}, {"compound": "CN(CCCc1cc(-c2ccc(F)cc2)n(C)n1)CC(N)=O", "Percent Effect": 124.4}, {"compound": "CCn1c(C)cc(-c2csc(Cn3ccc(=O)[nH]c3=O)n2)c1C", "Percent Effect": -14.65}, {"compound": "Cc1ncsc1-c1nnc(C2CCN(Cc3cccc(Cl)c3)CC2)o1", "Percent Effect": 113.8}, {"compound": "Cc1cccc(CN2Cc3[nH]nc(COCC4CC4)c3C2)n1.O=C(O)C(F)(F)F", "Percent Effect": -6.126}]}]}
